Measurements published in PubChem BioAssay (NCI).
Compounds without any hit were thinned out: in the full panel of roughly 83,000, 20% have a hit.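 Activity criterion: percent growth below 10, measured after cells in 96-well plates were exposed to a single compound concentration for 48 hours.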 Values without a mark were called inactive. Active and inactive are the calls of the source.

Columns and labels:
Test in all cases: NCI-60 one-dose screen, 48 h (100 = growth as untreated, 0 = no growth, -100 = all killed)
Conditions in all cases: 10 µM unless noted
[1] = tested on: SR leukemia
[2] = tested on: OVCAR-8 ovarian
[3] = tested on: OVCAR-5 ovarian
[4] = tested on: OVCAR-4 ovarian
[5] = tested on: SK-OV-3 ovarian
[6] = tested on: IGROV1 ovarian
[7] = tested on: OVCAR-3 ovarian
[8] = tested on: HS 578T breast
[9] = tested on: NCI/ADR-RES ovarian
[10] = tested on: T-47D breast
[11] = tested on: BT-549 breast
[12] = tested on: MDA-MB-435 melanoma
[13] = tested on: SW-620 colon
[14] = tested on: MCF7 breast
[15] = tested on: HCT-116 colon
[16] = tested on: HCC-2998 colon
[17] = tested on: KM12 colon

| SMILES | growth [1] | growth [2] | growth [3] | growth [4] | growth [5] | growth [6] | growth [7] | growth [8] [%] | growth [9] | growth [10] | growth [11] [%] | growth [12] | growth [13] | growth [14] | growth [15] | growth [16] | growth [17] |
| --- | --- | --- | --- | --- | --- | --- | --- | --- | --- | --- | --- | --- | --- | --- | --- | --- | --- |
| N/N=C(\C(=N\N)c1ccccc1)c1ccccc1 | 77.2% | 104% | 102% | 77.3% | 99.4% | 96.8% | 112% | 108 | 102% | 93% | 88 | 103% | 101% | 90% | 101% | 99.8% | 105% |
| O=C(O)C(CCc1ccccc1)NCc1ccccc1 (stereo not drawn) | 106% | 106% | 93.5% | 78.5% | 98.5% | 101% | 100% | 99.4 | 93.7% | 96.3% | 47.4 | 104% | 102% | 95.3% | 90.7% | 97.2% | 100% |
| O=C(c1ccccc1)C(CCc1ccccn1)CCc1ccccn1 | 83.3% | 109% | 99.6% | 111% | 95.8% | 93.2% | 103% | 121 | 105% | 92.3% | 106 | 108% | 107% | 106% | 94% | 96.5% | 109% |
| CC(C)CCSc1nc(-c2ccc(F)cc2)c(C#N)c(N2CCN(C)CC2)n1 | 67.5% | 83.2% | 91.3% | 96.7% | 87% | 95.2% | 93.9% | 79.1 | 87.2% | 68.3% | 89 | 93.6% | 90.2% | 83.9% | 79% | 97.2% | 91.7% |
| O=C(NCCN1CCCCC1)n1cc(-c2ccncc2)c(-c2ccc(Cl)c(O)c2)n1 | 70.9% | 89.1% | 96.5% | 122% | 71.5% | 74% | 113% | 92.5 | 95.6% | 79.2% | 68.9 | 58.9% | 100% | 91% | 44.6% | 113% | 102% |
| COc1cnc2c(c1)C(=O)c1c-2n(CCCNC(C)C)c(=O)c2cc(Cl)ccc12 | -52.1% (active) | -41.6% (active) | -56.1% (active) | -77% (active) | -5.05% (active) | -57% (active) | -78.3% (active) | 58.1 | -9.91% (active) | -84.3% (active) | 30.9 | -94.6% (active) | -81.7% (active) | -58.6% (active) | -92.4% (active) | -52.1% (active) | -71.7% (active) |
| O=S(=O)(Cc1ccc(Cl)cc1Cl)c1ccc(Cl)cc1 | 24.3% | 31.9% | 53.9% | 69.5% | 9.24% (active) | 36.1% | 1.54% (active) | 63.3 | -8.57% (active) | 47.5% | 62.7 | -33.1% (active) | 37.5% | 22.1% | 26.9% | 31.7% | 33.6% |
| O=C(CC(=O)c1cccc(Cl)c1)c1cccc(Cl)c1 | 2.96% (active) | 21.9% | 46.8% | 42% | 47.5% | 34.1% | 32% | 73.6 | 8.52% (active) | 37.2% | 47.6 | 47.9% | 30.7% | 25.4% | 19.8% | 35% | 41.9% |
| CCCCCCCCCCCC1=NC(C)(C)CN1CC(C)O (stereo not drawn) | -61.4% (active) | 81.7% | 92.5% | 70.2% | 82.6% | 30% | 73.9% | 71.6 | 87% | 58.9% | 67.8 | -7.43% (active) | 52% | 25.8% | 22.8% | -60.8% (active) | 34% |
